Screening results as filed in PubChem.
Shiga inhibitor = Shiga toxin inhibition; Vero cells, Shiga toxin protein synthesis inhibition reporter; inhibition, % at 38.7 µM; actives 9.2% (n = 290,000); AID 2315; in the data active = inhibition mostly above about 28%, no sharp cut-off; inactive = mostly below about 43%
Sm TGR block = inhibitors of Schistosoma mansoni thioredoxin glutathione reductase; Potency, µM (highest dose often 114 µM), hits mostly inhibitors; AID 485364; purified TGR, DTNB reduction, TNB absorbance 405 nm; actives 3% (n = 360,000); Q962Y6; note: nearly all actives have a fitted effect of over 60% in size
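TGR 20 nM + NADPH 100 uM (dispensed conc.), cpd preinc 15 min RT; start with NADPH (500 uM addition) then DTNB (15 mM addition). Kinetic TNB absorbance, 405 nm filter. Four-parameter Hill fit across titration.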
Pf growth 48h = P. falciparum growth inhibition at 48 hours (one generation); P. falciparum luciferase growth in erythrocytes, 48 h; Potency, µM (top dose mostly 28.7 µM), actives largely listed as inhibitors; actives 5.9% (n = 310,000)
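Read-out is firefly luciferase luminescence from an integrated reporter in P. falciparum, so falling signal marks reduced parasite growth. Infected erythrocytes were at 2% hematocrit and 0.1% parasitemia (final) in Albumax-supplemented RPMI 1640.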
Pf growth 96h = P. falciparum growth inhibition at 96 hours | P. falciparum luciferase reporter growth, 96 h | actives 6.9% (n = 320,000) | Potency, µM (highest dose often 28.7 µM), usual class: inhibitors | AID 504834
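Luminescence readout: decreased luciferase signal marks inhibited growth of reporter-expressing P. falciparum in infected red cells (2% hematocrit, 0.05% parasitemia final), exposed to compound two generations (96 h, 37 C, 5% CO2).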
NS1 inh = blocks influenza NS1 protein function; Potency, µM (top dose mostly 46.1 µM); actives 0.4% (n = 270,000); calls by dose curve; note: actives are rising curves; nearly all actives have a fitted effect of over 50% in size
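Recovery from NS1-induced slow growth read by OD600 in budding yeast switched to galactose assay medium (pH 6.0, -URA) at 1:100 dilution. Compound 23 nl per well; the matching strain lacking NS1 serves as control.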
Cycloheximide cs = counter-screen for Shiga toxin inhibitors: cycloheximide protein synthesis inhibition | cell reporter, cycloheximide protein synthesis inhibition counterscreen | max response, % | actives 12% (n = 300,000) | AID 2314; in the data active = max response mostly above about 13%, no sharp cut-off; inactive = mostly below about 14%; note: read at 38.3 µM for the half of the compounds with a filed dose
Numbers stand for hits; – = inactive; ? = inconclusive; · = no result shown; [ ] = another dose, or the depositor's remark. Rows were chosen to be rich in hits. Some 21% of all compounds tested hit in one or more screens of this group. Unless noted, calls come from the whole dose curve; as a rule, active = well fitted curve in the direction sought with a large enough effect; inconclusive = small, poorly fitted or top-dose-only effect, or another doubt; inactive = no such curve, though single readings can be large; an effect the other way counts as inactive or inconclusive.

SMILES	Shiga inhibitor	Sm TGR block	Pf growth 48h	Pf growth 96h	NS1 inh	Cycloheximide cs
C[C@H](NC(=O)c1nc[nH]c1C(=O)NC1CCN(C(=O)OC(C)(C)C)CC1)C(=O)OC(C)(C)C	–	–	–	?	–	–
CC(C)NC(=O)CSCc1c(F)cccc1Cl	–	?	–	–	–	8.4
COc1ccccc1N(CC(=O)NC1CCCC1)S(=O)(=O)c1cccc(C(F)(F)F)c1	·	–	13µM	?	·	·
NC(=O)C1CCN(CC(O)COCc2ccccc2Cl)CC1 (stereo unspecified)	–	–	?	–	–	–
Cc1[nH][nH]c(=O)c1N=Nc1ccccc1C#N	–	–	–	–	·	50
CCOc1ccc(NC(=S)Nc2ccc3nsnc3c2)cc1	56.5	?	?	–	–	33.2
CCCC(CCC)C(=O)Nc1cccc(-c2cn3cccnc3n2)c1	·	–	·	·	·	·
CC(NC(=O)CSc1nc2ccc(N)cc2s1)c1ccccc1 (stereo unspecified)	–	–	–	–	–	–
c1ccc(COc2ccccc2CNC2CCCC2)cc1	–	–	?	5.2µM	–	–
CC(Oc1ccc(Cl)cc1Cl)c1nc(-c2ccccn2)no1 (stereo unspecified)	97	–	–	–	–	36
OC1CCCN(CC(O)COc2ccc(-c3ccccc3)cc2)C1 (stereo unspecified)	53.9	–	–	–	–	23.1
CCN1CCN(C(=O)c2ccc(-c3nc4ccccc4s3)s2)CC1	103	–	–	–	·	42
COc1ccc(C(=O)C2CCCN(Cc3cc(Cl)ccc3O)C2)c(OC)c1 (stereo unspecified)	–	–	?	–	–	–
COc1ccccc1NC(=O)COc1ccc2c(c1)OCO2	70	–	–	–	–	25
COc1cccc(-c2nc(COc3ccc(Cl)cc3Cl)no2)c1	–	–	–	–	–	14
CC1CC(C)(C)NC(=S)N1CCCC(=O)Nc1ccc(F)cc1 (stereo unspecified)	–	?	–	?	·	–
Cc1noc(C(=O)Nc2cccnc2Cl)c1Cl	–	–	–	–	–	–
CCc1ccc(-n2c(=O)c3cccnc3n2CC(=O)NCc2ccccc2)cc1	·	–	·	·	·	·
COC(C(=O)N1CCC(n2nccc2NC(=O)C2CC2)CC1)c1ccccc1 (stereo unspecified)	107	–	–	–	–	41
O=C1[C@@H]2C(c3cccnc3)=NO[C@@H]2C(=O)N1c1ccc2ccccc2c1	–	3.5µM	–	–	–	–
CC[C@@]12C(=O)N(c3ccccc3)C(=O)N1[C@H](c1cccc(C)c1)[C@@H]1C(=O)N(Cc3ccccc3)C(=O)[C@@H]12	–	–	?	6.57µM	–	–
CCOc1ccc(C(=O)c2cn(CC(=O)Nc3cc(OC)cc(OC)c3)c3ccc(F)cc3c2=O)cc1	·	–	·	·	·	·
Cc1noc(C)c1COC(=O)c1ccc2ccccc2n1	–	–	–	–	–	–
Cc1ccc(OCC(=O)NCCO)c(Br)c1	–	–	–	?	–	31
Cc1ccc2c(c1)C(c1ccc(F)cc1)N(C(=O)c1cccc(C(F)(F)F)c1)CC(=O)N2 (stereo unspecified)	·	–	·	·	·	·
SMILES	Shiga inhibitor	Sm TGR block	Pf growth 48h	Pf growth 96h	NS1 inh	Cycloheximide cs
O=C(COC(=O)c1ccc(Cl)cc1[N+](=O)[O-])NNC(=O)c1cccs1	·	56µM	?	–	·	·
Cc1ccc(NC(=O)OCCN2CCN(Cc3ccccc3)CCC2=O)cc1	–	–	–	–	–	–
Cc1c(C(=O)NCCCN2CCCC2=O)oc2ccccc12	72.2	–	–	?	–	26.6
O=C(CCC1CCCCC1)NCCN1C2=NC[C@H](Cc3ccc(O)cc3)N2C[C@H]1Cc1ccc(O)cc1	–	35.5µM	?	?	–	–
COc1cc(C(=O)NC2CCCNC2)cc(OC)c1OC (stereo unspecified)	–	35.5µM	·	·	·	–
CC(=O)NCCCOc1ccc([N+](=O)[O-])cc1Cl	–	–	–	–	–	16
COc1ccc(CC(=O)NC2CC(=O)N(c3cccc(F)c3)C2)cc1OC (stereo unspecified)	·	–	·	·	·	·
O=C(COC(=O)c1c2c(nc3ccccc13)CCCC2)Nc1ccc2c(c1)OCO2	–	–	?	10.4µM	–	–
O=C(C1=C(O)C(=O)N(Cc2cccnc2)C1c1ccccn1)c1cccs1 (stereo unspecified)	–	–	–	–	–	–
Cc1ccccc1-c1nc2cc(N)ccc2o1	87	–	–	–	–	55
O=C(CN(C(=O)CNS(=O)(=O)c1ccccc1)c1ccc2c(c1)OCCO2)NC1CCCCC1	–	–	?	?	–	24
O=C(c1ccc(OC2CCN(Cc3ccccc3C(F)(F)F)CC2)cc1)N1CCCCC1	–	–	?	3.29µM	–	–
COc1ccc2c(c1)Cc1sc(NC(=O)c3cccc(F)c3)nc1-2	·	–	·	·	·	·
Cc1ccccc1Nc1nc(N)nc(COC(=O)c2ccccc2)n1	79	–	–	–	–	82
CC(c1nccs1)N(C)C(=O)CCc1nnc(-c2ccc(-c3ccccc3)cc2)o1 (stereo unspecified)	–	–	?	–	–	26
COc1ccc(OCc2cc(C(=O)NCCc3ccccc3)no2)c(Cl)c1	–	–	–	?	–	–
CCOC(=O)C(CCc1ccccc1)NC1CCc2ccccc2N(CC(=O)O)C1=O (stereo unspecified)	–	·	9.5µM	12µM	·	–
CCOc1ccc(CCNc2nc3ccccc3n3c(C)nnc23)cc1OCC	–	–	5.22µM	–	–	–
OC1(C#CCN2CCCC2)c2ccccc2-c2ccccc21	–	–	12µM	?	–	–
Cc1ccc(C(=O)NNC(=O)c2ccccc2O)cc1S(=O)(=O)N1CCCCC1	·	–	?	–	·	·
Cc1ccc(Cn2c(CCNC(=O)c3cccc(C)c3)nc3ccccc32)cc1	–	–	·	·	·	–
CCCCn1c(SCc2nc(N)nc(Nc3ccccc3C)n2)nc2ccccc2c1=O	–	–	·	?	–	–
CC1Oc2ccccc2N(CC(=O)Nc2ccc3c(c2)OCCO3)C1=O (stereo unspecified)	–	–	–	12µM	–	44
OC(Cc1ccccc1)(c1ccccc1)C1CN2CCC1CC2 (stereo unspecified)	–	–	·	?	–	–
Cc1c(C(=O)Nc2ccccn2)oc2c(Cl)cccc12	·	–	–	–	·	·
SMILES	Shiga inhibitor	Sm TGR block	Pf growth 48h	Pf growth 96h	NS1 inh	Cycloheximide cs
C/C(=N\Nc1nccnc1Cl)c1ccc(Br)cc1	77.6	–	–	–	–	29.7
Nc1nc(SCc2ccc([N+](=O)[O-])cc2)c2ncn([C@@H]3O[C@H](CO)[C@H](O)[C@H]3O)c2n1	·	·	·	·	–	·
CCCCOC(=O)c1ccc(NC(=O)c2ccc3c(c2)CCCN3S(C)(=O)=O)cc1	·	–	·	·	·	·
NC(=O)COC(=O)c1c2c(nc3ccccc13)CCC2	–	?	–	–	·	–
CCOC(=O)CN1C(=O)C(Sc2n[nH]c(-c3ccc(C)cc3)n2)CCc2ccccc21 (stereo unspecified)	–	–	?	11.7µM	–	–
S=C(NCCc1c[nH]c2ccccc12)NC1CCCC1	–	–	–	?	–	22.6
Cc1cccc(OCC(=O)N2CCc3ccccc3C2)c1	33	–	–	?	–	27
COc1ccc(NC(=S)Nc2ccc3nsnc3c2)cc1	–	39.8µM	–	0.233µM	–	41.0
Cc1ccccc1NC(=O)CSc1n[nH]c(-c2ccco2)n1	–	–	–	–	–	–
